# Results filed as inconclusive are left out. Where a call stands in place of a potency, no number is given. The source made the active and inactive calls. Unless noted, the call rests on the fitted dose curve; in most records, active means well fitted curve in the direction sought with a large enough effect in the repeat runs; inconclusive means weak or mixed curves; inactive means no such curve, though single readings can be large; an effect the other way counts as inactive or inconclusive.
# Experiments:
# [1] = qHTS assay to identify small molecule antagonists of the glucocorticoid receptor (GR) signaling pathway - cell viability counter screen (AID 720693); further: nearly all actives have a fitted effect of over 55% in size
# [2] = qHTS assay for identifying genotoxic compounds that show differential cytotoxicity against isogenic chicken DT40 cell lines with known DNA damage response pathways - wild type cell line (AID 743012); further: nearly all actives have a fitted effect of over 60% in size; further: potency means the concentration at half of the fitted maximal effect
# Procedure, shortened: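 Quantitative HTS on parental DT40 cells: 40 h compound treatment at 37 C/5% CO2, with viability then determined by CellTiter-Glo luminescence. Values serve as the DNA repair-proficient reference for differential cytotoxicity.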
# [3] = qHTS assay for identifying genotoxic compounds that show differential cytotoxicity against isogenic chicken DT40 cell lines with known DNA damage response pathways - Rad54/Ku70 mutant cell line (AID 743015); further: nearly all actives have a fitted effect of over 60% in size; further: potency means the concentration at half of the fitted maximal effect
# [4] = qHTS assay to identify small molecule antagonists of the androgen receptor (AR) signaling pathway - cell viability counter screen (AID 743033; further: nearly all actives have a fitted effect of over 45% in size)
# [5] = qHTS assay to identify small molecule antagonists of the androgen receptor (AR) signaling pathway using the MDA cell line - cell viability counter screen (AID 743041; further: nearly all actives have a fitted effect of over 45% in size; further: potency means the concentration at half of the fitted maximal effect)
# Procedure, shortened: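 R1881-driven MDA-kb2 AR-luc cells, 3,000/well, were dosed with library compounds for 16 h; cell health came from CellTiter-Fluor fluorescence in the reporter wells.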
# [6] = qHTS assay to identify small molecule antagonists of the thyroid receptor (TR) signaling pathway (AID 743065); further: nearly all actives have a fitted effect of over 55% in size; further: potency means the concentration at half of the fitted maximal effect
# Procedure, shortened: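 Antagonism measured as loss of luciferase signal in GH3 cells stably carrying a TRE-luciferase reporter, co-treated with compound and T3 (1 nM final) for 23.5 h at 37 C. Viability was read in the same well by CellTiter-Fluor.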
# [7] = test system: thyroid hormone receptor (rat, GH3 cells); test: qHTS assay to identify small molecule agonists of the thyroid receptor (TR) signaling pathway (AID 743066; calls by dose curve)
# [8] = molecular target: Estrogen receptor (Homo sapiens) (UniProt P03372); test: qHTS assay to identify small molecule antagonists of the estrogen receptor alpha (ER-alpha) signaling pathway (AID 743069; active means well fitted curve in the direction sought with a large enough effect in the signal ratio in the repeat runs, not every such curve was filed as active; the % refers to the signal ratio)
# Chain of Estrogen receptor (Homo sapiens) (P03372 whole entry, looked up): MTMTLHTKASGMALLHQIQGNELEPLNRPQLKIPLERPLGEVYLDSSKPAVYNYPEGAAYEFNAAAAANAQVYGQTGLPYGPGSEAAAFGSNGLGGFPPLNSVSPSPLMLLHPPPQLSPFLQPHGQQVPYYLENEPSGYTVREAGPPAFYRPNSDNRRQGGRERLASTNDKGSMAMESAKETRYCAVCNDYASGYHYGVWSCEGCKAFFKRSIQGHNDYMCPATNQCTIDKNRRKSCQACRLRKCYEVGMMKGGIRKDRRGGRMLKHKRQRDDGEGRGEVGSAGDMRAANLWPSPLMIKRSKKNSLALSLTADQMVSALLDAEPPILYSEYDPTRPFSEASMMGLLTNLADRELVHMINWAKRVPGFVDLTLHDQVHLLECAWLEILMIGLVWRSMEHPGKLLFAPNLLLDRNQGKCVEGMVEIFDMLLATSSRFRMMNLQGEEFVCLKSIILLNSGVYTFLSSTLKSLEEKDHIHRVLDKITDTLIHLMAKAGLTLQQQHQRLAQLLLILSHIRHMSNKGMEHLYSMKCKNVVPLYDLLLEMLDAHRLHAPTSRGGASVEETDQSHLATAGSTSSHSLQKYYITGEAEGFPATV
# Procedure, shortened: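 Compound effects are measured against 17beta-estradiol stimulation in HEK293 cells with a UAS-controlled beta-lactamase reporter for ER-alpha. Exposure lasts 18 hr at 37C; LiveBLAzer B/G FRET substrate follows for 2 hr at room temperature.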
# [9] = qHTS assay to identify small molecule antagonists of the estrogen receptor alpha (ER-alpha) signaling pathway - cell viability counter screen (AID 743074; calls by dose curve;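 further: HEK293 cells carrying ER-alpha-UAS-bla reporter stimulated with 17beta-estradiol; nearly all actives have a fitted effect of over 45% in size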)
# [10] = molecular target: Estrogen receptor (Homo sapiens) (UniProt P03372); test: qHTS assay to identify small molecule agonists of the estrogen receptor alpha (ER-alpha) signaling pathway (AID 743075; calls by dose curve)
# [11] = qHTS assay to identify small molecule antagonists of the estrogen receptor alpha (ER-alpha) signaling pathway using the BG1 cell line (AID 743080; calls by dose curve;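 further: BG1 cells stimulated with 17beta-estradiol alongside compound; series mostly up to about 70 µM; nearly all actives have a fitted effect of over 25% in size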)
# Procedure, shortened: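 Readout is ONE-Glo luminescence, taken 30 min at room temperature after reagent addition, preceded by a CellTiter-Fluor viability read; BG1-Luc-4E2 cells had received compound and 17beta-estradiol for 21.5 h at 37 C.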
# [12] = qHTS assay to identify small molecule antagonists of the estrogen receptor alpha (ER-alpha) signaling pathway using the BG1 cell line - cell viability counter screen (AID 743081);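 further: compound given together with 17beta-estradiol as the ER stimulus; nearly all actives have a fitted effect of over 45% in size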; further: potency means the concentration at half of the fitted maximal effect
# [13] = qHTS assay for identifying genotoxic compounds that show differential cytotoxicity against isogenic chicken DT40 cell lines with known DNA damage response pathways - Rev3 mutant cell line (AID 743014); further: potency means the concentration at half of the fitted maximal effect; nearly all actives have a fitted effect of over 55% in size
# [14] = qHTS assay to identify small molecule antagonists of the thyroid receptor (TR) signaling pathway - cell viability counter screen (AID 743064); further: nearly all actives have a fitted effect of over 50% in size; further: potency means the concentration at half of the fitted maximal effect
# Procedure, shortened: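 Viability of T3-stimulated (1 nM final) GH3.TRE-Luc cells is measured by CellTiter-Fluor fluorescence after 23.5 h compound exposure at 37 °C plus 30 min reagent incubation.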
# [15] = molecular target: Estrogen receptor (Homo sapiens) (UniProt P03372); test: qHTS assay to identify small molecule agonists of the estrogen receptor alpha (ER-alpha) signaling pathway using the BG1 cell line (AID 743079); further: nearly all actives have a fitted effect of over 20% in size
# Aromatase (Homo sapiens) = Aromatase (Homo sapiens) (UniProt P11511); test: qHTS assay to identify aromatase inhibitors (AID 743083); further: nearly all actives have a fitted effect of over 55% in size; further: potency means the concentration at half of the fitted maximal effect
# Chain of Aromatase (Homo sapiens) (P11511 whole entry, looked up): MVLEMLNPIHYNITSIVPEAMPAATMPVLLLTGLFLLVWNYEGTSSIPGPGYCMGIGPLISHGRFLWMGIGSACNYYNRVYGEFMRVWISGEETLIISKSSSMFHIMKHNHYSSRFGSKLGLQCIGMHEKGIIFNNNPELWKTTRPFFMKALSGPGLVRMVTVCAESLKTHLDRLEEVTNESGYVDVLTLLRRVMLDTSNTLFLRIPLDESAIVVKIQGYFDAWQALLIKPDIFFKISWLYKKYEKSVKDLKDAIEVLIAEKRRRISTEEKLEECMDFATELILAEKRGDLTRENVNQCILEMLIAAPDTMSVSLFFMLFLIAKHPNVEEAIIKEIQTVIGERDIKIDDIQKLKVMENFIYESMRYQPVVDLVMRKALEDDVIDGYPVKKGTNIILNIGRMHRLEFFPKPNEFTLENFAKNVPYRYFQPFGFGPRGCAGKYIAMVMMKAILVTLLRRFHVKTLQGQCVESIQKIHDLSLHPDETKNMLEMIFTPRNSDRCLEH
# [16] = molecular target: Androgen receptor (Homo sapiens) (UniProt P10275); test: qHTS assay to identify small molecule agonists of the androgen receptor (AR) signaling pathway using the MDA cell line (AID 743040; further: nearly all actives have a fitted effect of over 20% in size)
# Chain of Androgen receptor (Homo sapiens) (P10275 whole entry, looked up): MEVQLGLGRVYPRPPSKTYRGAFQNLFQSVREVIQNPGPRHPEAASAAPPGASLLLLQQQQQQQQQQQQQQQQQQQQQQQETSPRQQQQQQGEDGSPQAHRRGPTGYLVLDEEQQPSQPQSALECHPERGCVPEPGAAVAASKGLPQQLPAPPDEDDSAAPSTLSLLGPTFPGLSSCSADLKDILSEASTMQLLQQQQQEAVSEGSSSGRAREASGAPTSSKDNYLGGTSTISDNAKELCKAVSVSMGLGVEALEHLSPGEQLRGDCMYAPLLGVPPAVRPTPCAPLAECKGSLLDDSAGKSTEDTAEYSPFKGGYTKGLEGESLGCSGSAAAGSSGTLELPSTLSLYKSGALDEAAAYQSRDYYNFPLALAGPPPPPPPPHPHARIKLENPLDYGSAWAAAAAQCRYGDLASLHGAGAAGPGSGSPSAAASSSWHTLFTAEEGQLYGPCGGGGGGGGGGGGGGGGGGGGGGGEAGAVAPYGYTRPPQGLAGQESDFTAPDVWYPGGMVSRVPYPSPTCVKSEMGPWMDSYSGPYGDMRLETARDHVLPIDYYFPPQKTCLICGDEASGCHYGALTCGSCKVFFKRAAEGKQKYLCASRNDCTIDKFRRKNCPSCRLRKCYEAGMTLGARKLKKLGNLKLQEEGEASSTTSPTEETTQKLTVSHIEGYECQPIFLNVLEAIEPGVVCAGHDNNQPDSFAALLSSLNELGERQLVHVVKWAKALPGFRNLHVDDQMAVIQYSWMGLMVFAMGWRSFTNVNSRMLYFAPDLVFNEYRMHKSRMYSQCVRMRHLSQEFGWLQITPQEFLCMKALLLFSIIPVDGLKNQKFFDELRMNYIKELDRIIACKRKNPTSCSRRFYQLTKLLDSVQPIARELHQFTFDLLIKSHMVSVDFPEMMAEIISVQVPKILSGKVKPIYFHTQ
# Procedure, shortened: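 After a 5 h incubation at 37C and 0% CO2, MDA-kb2 reporter cells were dosed with compounds in DMSO and kept 16 h under the same conditions. Luciferase activity was then read as luminescence with ONE-Glo.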
# [17] = molecular target: Androgen receptor (Homo sapiens) (UniProt P10275); test: qHTS assay to identify small molecule antagonists of the androgen receptor (AR) signaling pathway using the MDA cell line (AID 743042; further: nearly all actives have a fitted effect of over 55% in size)
# Procedure, shortened: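 Antagonist mode: compounds plus R1881 agonist added to MDA-kb2 AR-luc cells, incubated 16 h at 37C. Luciferase reporter luminescence quantified, with multiplexed CellTiter-Fluor readout for cell viability.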
# [18] = molecular target: Androgen receptor (Homo sapiens) (UniProt P10275); test: qHTS assay to identify small molecule antagonists of the androgen receptor (AR) signaling pathway (AID 743035; active means well fitted inhibition curve with a large enough effect in the signal ratio in the repeat runs, not every such curve was filed as active; the % refers to the signal ratio)
# Procedure, shortened: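 Cell line: GeneBLAzer AR-UAS-bla GripTite (HEK293). Stimulus: R1881 added after compound. Exposure: 16 h, 37C, 5% CO2. Readout: LiveBLAzer B/G FRET fluorescence after 2 h at room temperature.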
# [19] = molecular target: Androgen receptor (Homo sapiens) (UniProt P10275); test: qHTS assay to identify small molecule agonists of the androgen receptor (AR) signaling pathway (AID 743036; active means well fitted activation curve with a large enough effect in the signal ratio in the repeat runs, with a control signal flat, not every such curve was filed as active; the % refers to the signal ratio)
# Procedure, shortened: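 Screening used 2,000 AR-bla HEK293 cells per well, treated 16 h at 37C with test compounds in DMSO alongside positive and DMSO-only controls; beta-lactamase activity was then read by LiveBLAzer B/G FRET fluorescence after 2 h at room temperature.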
Structure (SMILES),Potency [1],Potency [2],Potency [3],Potency [4],Potency [5],Potency [6],Potency [7],Potency [8],Potency [9],Potency [10],Potency [11],Potency [12],Potency [13],Potency [14],Potency [15],Potency (Aromatase (Homo sapiens)),Potency [16],Potency [17],Potency [18],Potency [19]
Cc1c(N)cccc1[N+](=O)[O-],inactive,inactive,inactive,inactive,inactive,inactive,inactive,inactive,inactive,inactive,inactive,inactive,,,,,,,,
CCCNCC(O)COc1ccccc1C(=O)CCc1ccccc1 (stereo not given),inactive,6.68 µM (active),,,inactive,23.7 µM (active),,,inactive,,,inactive,11.9 µM (active),29.8 µM (active),,,,,,
O=C1[C@H]2CCCC[C@H]2C(=O)N1CCCCN1CCN(c2nsc3ccccc23)CC1,inactive,6.68 µM (active),,,,29.8 µM (active),inactive,inactive,inactive,inactive,inactive,29.8 µM (active),5.96 µM (active),21.1 µM (active),inactive,29.8 µM (active),,,,
CCN(CC)CCNC(=O)c1cc(Br)c(N)cc1OC,inactive,inactive,inactive,inactive,inactive,inactive,inactive,inactive,inactive,inactive,inactive,inactive,,inactive,inactive,inactive,,,,
CC(C)OC(=O)C(C)N(C(=O)c1ccccc1)c1ccc(F)c(Cl)c1 (stereo not given),inactive,6.11 µM (active),13.7 µM (active),inactive,,61.1 µM (active),inactive,,inactive,,,inactive,,,,inactive,,,,
O=C1CCCCCCCCCCCC(=O)OCCO1,inactive,54.5 µM (active),27.3 µM (active),inactive,inactive,,inactive,inactive,inactive,inactive,inactive,inactive,,,inactive,48.6 µM (active),inactive,inactive,,
OC(C#CCN1CCCC1)(c1ccccc1)c1ccccc1,inactive,23.7 µM (active),26.6 µM (active),inactive,inactive,,inactive,,inactive,,,,,,,inactive,,,,
CCCCOC(=O)CCCCCCCC(=O)OCCCC,inactive,inactive,inactive,inactive,inactive,inactive,inactive,,inactive,,,inactive,,inactive,,inactive,,,,
O=CC1CC=CCC1 (stereo not given),inactive,inactive,inactive,inactive,inactive,inactive,inactive,inactive,inactive,inactive,inactive,inactive,,,inactive,inactive,inactive,inactive,inactive,inactive
Nc1c(CC(=O)O)cccc1C(=O)c1ccc(Br)cc1,inactive,inactive,,inactive,inactive,,inactive,inactive,inactive,inactive,inactive,inactive,,inactive,inactive,inactive,,,,
CCN(CC)c1ccc2c(-c3ccccc3C(=O)O)c3ccc(=[N+](CC)CC)cc-3oc2c1,inactive,12.2 µM (active),8.63 µM (active),,24.3 µM (active),,,,inactive,inactive,inactive,9.69 µM (active),,5.45 µM (active),,,,,,
CCCCC(CC)CN1C(=O)C2C3C=CC(C3)C2C1=O (stereo not given),inactive,38.6 µM (active),43.3 µM (active),,inactive,48.6 µM (active),inactive,,inactive,inactive,inactive,inactive,,54.5 µM (active),inactive,,,,,
CCCCCCCC#N,inactive,inactive,inactive,,inactive,inactive,inactive,,,,,inactive,,inactive,,,,,,
CN(C)CCCN1c2ccccc2Sc2ccccc21,inactive,9.02 µM (active),10.1 µM (active),,inactive,,inactive,,inactive,,,inactive,,2.85 µM (active),,inactive,,,,
O=C(O)C1(C(=O)Nc2ccc(Cl)cc2Cl)CC1,inactive,61.1 µM (active),,,inactive,68.6 µM (active),inactive,,,inactive,,inactive,,inactive,inactive,inactive,inactive,inactive,,
COc1cccc(N(C)C(=S)Oc2ccc3c(c2)CCCC3)n1,inactive,26.6 µM (active),,,inactive,,inactive,,,inactive,,inactive,,inactive,,inactive,,,,

# Reference: PubChem BioAssay (Tox21)
